# Records with an inconclusive call do not appear. A number with no mark means an inactive call. The source made the active and inactive calls. The call rests on the fitted dose curve; in most records, active means well fitted curve in the direction sought with a large enough effect; inconclusive means small, poorly fitted or top-dose-only effect, or another doubt; inactive means no such curve, though single readings can be large; an effect the other way counts as inactive or inconclusive.
# Assays:
# [1] = Viability qHTS for spleen associated tyrosine kinase inhibitor (SYKi) naive MV4-11 cells (AID 1963823); further: nearly all actives have a fitted effect of over 40% in size; further: potency means the concentration at half of the fitted maximal effect
# Outline: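 Seeding of 500 SYKi-naive MV4-11 cells per well onto pre-dispensed compounds preceded a 72 hr incubation at 37 C. Luminescent CellTiter-Glo signal, read after 10 min at room temperature, reflected viable cells.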
# [2] = target: Cytochrome P450 3A7 (Homo sapiens) (UniProt P24462); experiment: Cytochrome P450 family 3 subfamily A member 7 (CYP3A7) small molecule antagonists: luciferase biochemical qHTS assay (AID 1963596); further: on the % scale 0 is the no-effect control and ±100 the full control effect; nearly all actives have a fitted effect of over 40% in size
# Chain of Cytochrome P450 3A7 (Homo sapiens) (P24462 whole entry, looked up): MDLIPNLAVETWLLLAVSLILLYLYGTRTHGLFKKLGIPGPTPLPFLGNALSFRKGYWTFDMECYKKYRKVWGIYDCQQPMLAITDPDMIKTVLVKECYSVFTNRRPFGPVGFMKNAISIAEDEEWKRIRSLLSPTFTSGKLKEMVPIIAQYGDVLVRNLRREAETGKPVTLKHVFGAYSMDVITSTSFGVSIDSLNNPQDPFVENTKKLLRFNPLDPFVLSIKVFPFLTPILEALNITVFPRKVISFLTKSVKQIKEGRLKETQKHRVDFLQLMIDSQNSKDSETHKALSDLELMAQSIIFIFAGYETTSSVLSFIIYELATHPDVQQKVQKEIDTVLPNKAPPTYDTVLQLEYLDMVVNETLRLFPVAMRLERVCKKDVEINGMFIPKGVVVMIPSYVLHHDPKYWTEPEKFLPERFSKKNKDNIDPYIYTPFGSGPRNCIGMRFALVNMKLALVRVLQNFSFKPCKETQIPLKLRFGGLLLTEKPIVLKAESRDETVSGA
# Outline: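 Enzyme-substrate mix + cpd (DMSO), 10 min RT; + NADPH regen system, 1 h RT; + luciferin detection reagent, 20 min RT; luminescence read. Proluciferin substrate, P450-Glo format, 1536-well qHTS.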
# [3] = Cellular viability qHTS for adrenocortical cancer (ACC) cell line SW-13 (AID 1963989); conditions: SW-13 ACC cells viability, CellTiter-Glo, 48 h; activity (max response): hits give low values;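 further: cells grown in serum-free medium with ITS supplement; on the % scale 0 is the no-effect control and ±100 the full control effect; nearly all actives have a fitted effect of over 65% in size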
# Outline: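 SW-13 cells in ITS-supplemented serum-free DMEM were plated overnight, then exposed for 48 h at 37C to compound titrations (up to 46 uM final). Viability was read by CellTiter-Glo luminescence; four-parameter logistic fits gave IC50 and efficacy.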
# [4] = Cellular viability qHTS for adrenocortical cancer (ACC) cell line NCI-H295R (AID 1963990);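 further: 0% = DMSO only wells and -100% = full killing with cytotoxic reference compound; nearly all actives have a fitted effect of over 60% in size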
# Outline: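 Luminescent ATP read-out (CellTiter-Glo, 20 min RT) after 48 h drug exposure of NCI-H295R cells; a titration up to 46 uM final. Data normalized to doxorubicin (100% inhibition) and DMSO (0%); 4-parameter fit gives IC50, max response.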
# [5] = Viability qHTS for spleen associated tyrosine kinase inhibitor (SYKi) drug resistant MV4-11 cells (AID 1963824); further: nearly all actives have a fitted effect of over 35% in size; further: potency means the concentration at half of the fitted maximal effect
# Outline: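 SYK inhibitor-resistant MV4-11 AML cells, 500 per well, added to predispensed compounds and incubated 72 hr at 37 C, 5% CO2. Viability measured by CellTiter-Glo luminescence after 10 min at room temperature.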
compound,measurement,setting,value
COC(=O)[C@@]12C(=O)C(C)C(=O)[C@]1(C)C(C)=C[C@H]1[C@]3(C=O)CC[C@H](OC(C)=O)C(C)(C)[C@H]3CC[C@@]12C (some centres not stated),Potency,[1],inactive
COc1ccc2c3c1O[C@H]1[C@H](O)CC[C@H]4[C@@H](C2)N(C)CC[C@@]341,Potency,[2],inactive
same,activity (max response),[3],-5.89%
same,Potency,[4],inactive
COC1CC(O[C@H]2CC[C@@]3(C)C(CCC4C3CC[C@]3(C)C(C5=CC(=O)OC5)CCC43O)C2)OC(C)C1OC1OC(COC2OC(CO)C(O)C(O)C2O)C(O)C(O)C1O (some centres not stated),Potency,[1],1.23 µM (active)
same,Potency,[5],0.693 µM (active)
C[C@]12CC[C@H]3[C@@H]([C@H](O)CC4=CC(=O)CC[C@@]43C)[C@@H]1CC[C@@H]2O,Potency,[1],inactive
same,Potency,[5],inactive
CC(=O)O[C@@H]1[C@@H](O)[C@H]2O[C@@H]3C=C(C)[C@@H](O)C[C@]3(CO)[C@]1(C)[C@]21CO1,Potency,[1],0.321 µM (active)
same,Potency,[5],0.321 µM (active)
C=C1C2(C)CC3C(C)(O)C4=CC(=O)OC(C)(C)C4=CCC3(C)C13C(=O)OC(C)C3(O)C2=O (configuration not stated),Potency,[1],inactive
COC1CC(OC2CCC3(C=O)C(CCC4C3CCC3(C)C(C5=CC(=O)OC5)CCC43O)C2)OC(C)C1OC1OC(CO)C(O)C(O)C1O (configuration not stated),Potency,[1],0.0862 µM (active)
same,Potency,[5],0.0544 µM (active)
CC(C)(NC(=O)[C@@H](N)Cc1ccc(O)cc1)C(=O)N[C@@H](Cc1cc2ccccc2[nH]1)C(=O)N[C@@H](Cc1ccccc1)C(=O)O,Potency,[1],3.35 µM (active)
COc1ccc(CCNCc2ccc(OC)c3ccccc23)cc1,Potency,[1],9.2 µM (active)
CN1CCc2cc3c(cc2C1C1OC(=O)c2c1ccc1c2OCO1)OCO3 (configuration not stated),Potency,[1],inactive
same,Potency,[5],inactive
CO[C@H]1C[C@H](O[C@H]2CC[C@]3(C=O)[C@H]4CC[C@]5(C)[C@@H](C6=CC(=O)OC6)CC[C@]5(O)[C@@H]4CC[C@]3(O)C2)O[C@H](C)[C@H]1O,Potency,[1],0.0632 µM (active)
same,Potency,[5],0.0399 µM (active)
C=C1C(=O)CC2OC2(C)CC2OC(=O)C(=C)C2C(O)C1OC(=O)/C(C)=C\C (configuration not stated),Potency,[1],0.508 µM (active)
same,Potency,[5],0.57 µM (active)
CCN1C[C@]2(COC(=O)c3ccccc3N3C(=O)C[C@H](C)C3=O)CC[C@H](OC)[C@@]34[C@@H]5C[C@H]6[C@H](OC)[C@@H]5[C@](O)(C[C@@H]6OC)[C@](O)([C@@H](OC)[C@H]23)[C@@H]14,Potency,[1],inactive
same,Potency,[5],inactive
C[C@H]1O[C@@H](O[C@H]2C[C@@H](O)[C@]3(CO)C4C(CC[C@]3(O)C2)[C@@]2(O)CC[C@H](C3=CC(=O)OC3)[C@@]2(C)C[C@H]4O)[C@@H](O)[C@@H](O)[C@H]1O (some centres not stated),Potency,[1],0.172 µM (active)
same,Potency,[5],0.122 µM (active)
COC(=O)C12C(=O)C(C)(O)C(=O)C1(C)C(C)=CC1C34CCC(OC3=O)C(C)(C)C4CCC12C (configuration not stated),Potency,[1],inactive
CN1CCCC1CCOC(c1cc2nccc(C(=O)O)c2[nH]1)c1ccccc1Cl (configuration not stated),Potency,[1],inactive
same,Potency,[5],inactive
C=CCC1=C(C)C(OC(=O)C2C(C=C(C)C)C2(C)C)CC1=O (configuration not stated),Potency,[1],5.45 µM (active)
same,Potency,[5],9.69 µM (active)
CO[C@@H]1[C@H](O)[C@@H](O[C@@H]2C[C@H]3CC[C@@H]4C(CC[C@]5(C)[C@@H](C6=CC(=O)OC6)CC[C@]45O)[C@@]3(C)[C@H](O)C2)O[C@H](C)[C@@H]1O[C@@H]1O[C@H](CO)[C@@H](O)[C@H](O)[C@H]1O (some centres not stated),Potency,[1],0.0968 µM (active)
same,Potency,[5],0.0544 µM (active)
C[C@]12CC[C@@H](O)C[C@@H]1CC[C@@H]1[C@@H]2CC[C@]2(C)C(=O)[C@@H](Br)C[C@@H]12,Potency,[1],16.4 µM (active)
C[C@H]1O[C@@H](O[C@H]2CC[C@]3(C=O)C4CC[C@]5(C)[C@@H](C6=CC(=O)OC6)CC[C@]5(O)[C@@H]4CC[C@]3(O)C2)C[C@@H](O)[C@@H]1O (some centres not stated),Potency,[1],0.0563 µM (active)
CC1Oc2cc3c(-c4c(O)cc(O)c5c(O)c6c(cc45)OC(C)C(C)C6=O)c(O)cc(O)c3c(O)c2C(=O)C1C (configuration not stated),Potency,[1],5.17 µM (active)
same,Potency,[5],4.61 µM (active)
C=C[C@H]1[C@H](O[C@@H]2O[C@H](CO)[C@@H](O)[C@H](O)[C@H]2O)OC=C2C(=O)OCC[C@H]21,Potency,[1],inactive
same,Potency,[5],inactive
C[C@@]12C[C@@H](c3ccoc3)OC(=O)C1CC[C@]1(C)[C@H]2[C@H]2C=C[C@]1(O)C(=O)O2 (some centres not stated),Potency,[1],inactive
same,Potency,[5],inactive
CC(C)C1(OO)C=C2C(=O)CC3C(C)(C(=O)O)CCCC3(C)C2CC1 (configuration not stated),Potency,[1],inactive
Nc1ccn(CC(CO)OCP(=O)(O)O)c(=O)n1 (configuration not stated),Potency,[1],inactive
CCc1[nH]c2ccc(OC)cc2c1CCN(C)C,Potency,[1],10.3 µM (active)
same,Potency,[5],inactive
COc1ccn(C)c(=O)c1C#N,Potency,[1],inactive
CC1CCCC(O)CC(=O)Cc2cc(O)cc(O)c2C(=O)O1 (configuration not stated),Potency,[1],inactive
same,Potency,[5],inactive
CC1=CC2/C=C(\C)CCC(O)C(O)/C=C/C(=O)C23C(=O)NC(CC(C)C)C3C1C (configuration not stated),Potency,[1],1.26 µM (active)
same,Potency,[5],1.42 µM (active)
COC1C(O)C(C)OC(OC2C(CO)O[C@@H](O[C@@H]3CC4CCC5C(CC[C@]6(C)[C@@H](C7=CC(=O)OC7)CC[C@]56O)[C@@]4(C)[C@H](O)C3)C(O)C2O)C1O (some centres not stated),Potency,[1],0.385 µM (active)
same,Potency,[5],0.217 µM (active)
COC1C(O)C(OC2CCC3(C=O)C(CCC4C3CCC3(C)C(C5=CC(=O)OC5)CCC43O)C2)OC(C)C1OC1OC(CO)C(O)C(O)C1O (configuration not stated),Potency,[1],0.153 µM (active)
COC1CC(OC2CCC3(C)C(=CCC4C3CCC3(C)C(C(C)OC5OC(COC6OC(CO)C(O)C(O)C6O)C(O)C(O)C5O)CCC43O)C2)OC(C)C1OC1OC(C)C(O)C(OC)C1O (configuration not stated),viability (% of control),[1],91.8% [at 9.25 µM]
same,"viability, % of control",[5],87.9% [at 9.25 µM]
COc1ccc2c(c1)[nH]c1c(C)nccc12,Potency,[1],13 µM (active)
same,Potency,[5],14.6 µM (active)
COC1CC(OC2CCC3(C)C(CCC4C3CCC3(C)C(C5=CC(=O)OC5)C(OC(C)=O)CC43O)C2)OC(C)C1OC1OC(CO)C(O)C(O)C1O (configuration not stated),Potency,[1],0.769 µM (active)
same,Potency,[5],0.485 µM (active)
CCN1CC2(COC)C3[C@@H](OC)C4C1C3(C1C[C@]3(O)[C@H](OC(=O)c5ccccc5)C1[C@]4(OC(C)=O)[C@@H](O)[C@@H]3OC)[C@H](OC)C[C@H]2O (some centres not stated),Potency,[1],inactive
same,Potency,[5],inactive
O=C(O)c1ccnc2cc(C(OCCN3CCCCC3)c3ccccc3Cl)[nH]c12 (configuration not stated),Potency,[1],inactive
same,Potency,[5],inactive
C[C@]12CC[C@H](O)CC1=CC[C@@H]1C2CC[C@]2(C)[C@@H](C3=CC(=O)OC3)CC[C@]12O (some centres not stated),Potency,[1],11.4 µM (active)
CC(=O)OC1CC(O)C(C)(C)C2CC(OC(C)=O)C3(C)C(CCC4(C)C(c5ccoc5)C(=O)C5OC543)C12C (configuration not stated),Potency,[1],inactive
C[C@]12CC[C@H](O[C@@H]3O[C@H](CO)[C@@H](O)[C@H](O)[C@H]3O)CC1=CC[C@@H]1C2CC[C@]2(C)[C@@H](C3=CC(=O)OC3)CC[C@]12O (some centres not stated),Potency,[1],2.73 µM (active)
COc1cc2c(cc1OC)[C@@]13CCN4CC5=CCO[C@H]6CC(=O)N2[C@H]1[C@H]6[C@H]5C[C@H]43,Potency,[1],inactive
same,Potency,[5],inactive
COC1CC(O[C@H]2CC[C@]3(C)C4CC[C@]5(C)[C@@H](C6=CC(=O)OC6)[C@@H](OC(C)=O)C[C@]5(O)C4CC[C@@H]3C2)OC(C)C1O[C@@H]1O[C@H](CO)[C@@H](O)[C@H](O)[C@H]1O (some centres not stated),Potency,[1],0.306 µM (active)
same,Potency,[5],0.243 µM (active)
COC[C@@H]1OC(=O)c2coc3c2[C@]1(C)C1=C(C3=O)[C@H]2CC[C@H](O)[C@@]2(C)C[C@@H]1OC(C)=O,Potency,[1],8.2 µM (active)
same,Potency,[5],6.51 µM (active)
C/C=C(\C)C(O)C(C)/C=C(C)/C=C/C/C(C)=C/Cc1nc(OC)c(OC)c(O[C@@H]2O[C@@H](C)[C@H](O)[C@@H](O)[C@H]2O)c1C (some centres not stated),Potency,[1],0.1 µM (active)
same,Potency,[5],0.252 µM (active)
COC[C@]12CN(C)C3C4[C@H](OC)[C@H]1C3(C(OC)C[C@H]2O)[C@H]1C[C@@]2(O)[C@H](OC(=O)c3ccccc3)[C@@H]1[C@]4(O)[C@@H](O)[C@@H]2OC (some centres not stated),Potency,[1],inactive
same,Potency,[5],inactive
C=C(C)[C@@]12O[C@@H]1[C@@]1(C)C(=CC2=O)CC[C@@H](OC(C)=O)[C@@H]1C,Potency,[1],2.31 µM (active)
same,Potency,[5],2.31 µM (active)
C=C1[C@@H](C)[C@H]2[C@H](Cc3ccccc3)NC(=O)[C@]23[C@H](OC(C)=O)/C=C/[C@](C)(O)C(=O)[C@@H](C)C/C=C/[C@H]3[C@@H]1O,Potency,[1],1.46 µM (active)
same,Potency,[5],0.731 µM (active)
Fc1cc(F)c2c(c1)[C@H]1C=CC[C@H]1C(c1cccnc1)N2 (some centres not stated),Potency,[1],2.91 µM (active)
same,Potency,[5],3.66 µM (active)
Clc1ccc(CO/N=C(\Cn2ccnc2)c2ccc(Cl)cc2Cl)c(Cl)c1,Potency,[1],13.3 µM (active)
same,Potency,[5],9.44 µM (active)
CCCCCCC(C)(C)c1cc(O)c2c(c1)OC(C)(C)C1CC=C(CO)C[C@H]21 (some centres not stated),Potency,[1],1.18 µM (active)
same,Potency,[5],1.66 µM (active)
CCN1C[C@]2(COC)[C@H](O)C[C@H](OC)[C@]34[C@@H]5C[C@]6(O)[C@H](OC(=O)c7ccccc7)[C@@H]5[C@@](O)([C@H]([C@H](OC)[C@H]23)[C@@H]14)[C@@H](O)[C@@H]6OC,Potency,[1],inactive
same,Potency,[5],inactive
COCC1OC(=O)c2coc3c2C1(C)C1=C(C3=O)C2CCC(=O)C2(C)CC1O (configuration not stated),Potency,[1],inactive
same,Potency,[5],inactive
CCCCCOc1cc2c(cc1-c1cc(/C=C/C(=O)O)ccc1O)C(C)(C)CCC2(C)C,Potency,[1],20.6 µM (active)
same,Potency,[5],23.1 µM (active)
C=C(CO)C(=O)O[C@H]1CC(=C)[C@@H]2C[C@H](O)C(=C)[C@@H]2[C@H]2OC(=O)C(=C)[C@@H]21,Potency,[1],1.8 µM (active)
same,Potency,[5],1.61 µM (active)
N#CC(OC1OC(COC2OC(CO)C(O)C(O)C2O)C(O)C(O)C1O)c1ccccc1 (configuration not stated),Potency,[1],inactive
same,Potency,[5],inactive
COC(=O)C1(C)CCC(=O)C2(C)c3c(O)cc(C(C)C)cc3C(O)C(OC(C)=O)C12 (configuration not stated),Potency,[1],inactive
same,Potency,[5],inactive
